Measurements: PubChem BioAssay (NCATS)
Active and inactive are the calls of the source. Unless noted, calls follow the shape of the dose curve; as a rule, active = well fitted curve in the direction sought with a large enough effect; inactive = no such curve, though single readings can be large or run the other way. *1 amine or outer side, *2 acyl side, *3 side chain or, on linkers, in order; H or OH if unused. Where a SMILES comes first, the peptide text is derived from it. Bridges are numbered along the chain shown (N, C = ends). Roman numbers before positions name the chains, in order. [ ]: non-standard residue; d: D form. ξ: configuration not given here. Actinocin(9to1) = Cc1c2oc3c(C)ccc(C(=O)[*:1])c3nc-2c(C(=O)[*:2])c(N)c1=O; ξNMeV = CNC(C(=O)O)C(C)C; ξV = CC(C)C(N)C(=O)O; Sar = CNCC(=O)O

experiment: qHTS Assay for Identification of Small Molecule Antagonists for NFkB Signaling Pathway. (AID 624479; calls by dose curve;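 also: pathway stimulated with TNF alpha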; also: potency is read from the fitted curve at half-maximal effect; as to activity change, negative = inhibition: % is scaled to controls: 0 for no effect and ±100 for the full control effect); settings: NFkB pathway reporter cell assay, antagonist mode; series mostly up to 38.3 µM; activity change, negative = inhibition: at the top concentration

Row | Compound | Potency | activity change, negative = inhibition
1 | COC(=O)C1=C(C)NC(C)=C(C(=O)OCCCN2CCC(c3ccccc3)(c3ccccc3)CC2)[C@H]1c1cccc([N+](=O)[O-])c1 | 23.7 µM (active) | –
2 | Cc1nnc(C(C)C)n1C1CC2CCC(C1)N2CC[C@H](NC(=O)C1CCC(F)(F)CC1)c1ccccc1 (some centres not stated) | – | -11.8% (inactive)
3 | CN(NC(=O)CC(=O)NN(C)C(=S)c1ccccc1)C(=S)c1ccccc1 | – | -1.56% (inactive)
4 | CCOc1cc2ncc(C#N)c(Nc3ccc(OCc4ccccn4)c(Cl)c3)c2cc1NC(=O)/C=C/CN(C)C | 7.49 µM (active) | –
5 | NC(=O)Nc1cc(-c2ccc(CN3CCOCC3)c(F)c2)sc1C(=O)N[C@H]1CCCNC1 | 4.73 µM (active) | –
6 | CC(NC(=O)Cc1cc(F)cc(F)c1)C(=O)NC(C(=O)OC(C)(C)C)c1ccccc1 (configuration not stated) | – | -1.7% (inactive)
7 | O=C(O)CC/C=C\CC[C@H]1[C@@H](N2CCCCC2)[C@@H](O)C[C@@H]1OCc1ccc(-c2ccccc2)cc1 | – | -11.5% (inactive)
8 | CCCCCCCCCCCCCCCCCCOP(=O)([O-])OC1CC[N+](C)(C)CC1 | – | -4.96% [at 24.7 µM] (inactive)
9 | Cc1c2oc3c(C)ccc(C(=O)N[C@@H]4C(=O)NC(C(C)C)C(=O)N5CCC[C@H]5C(=O)N(C)CC(=O)N(C)C(C(C)C)C(=O)O[C@@H]4C)c3nc-2c(C(=O)N[C@@H]2C(=O)NC(C(C)C)C(=O)N3CCC[C@H]3C(=O)N(C)CC(=O)N(C)C(C(C)C)C(=O)O[C@@H]2C)c(N)c1=O (some centres not stated) (I: T[ξV]P[Sar][ξNMeV] / II: T[ξV]P[Sar][ξNMeV]; ester I:1-I:C, II:1-II:C; linker I:N-II:N via Actinocin(9to1)) | 0.0119 µM (active) | –
10 | CCC1(Cc2ccc(N)cc2)CCC(=O)NC1=O (configuration not stated) | – | -10% [at 76.6 µM] (inactive)
11 | CNC1CCN(C(Cc2cccc(-c3ccncc3)c2)C(=O)c2sc3c(F)ccc(F)c3c2Cl)CC1 (configuration not stated) | – | -28.9% (inactive)
12 | CCC1(O)CC2CN(CCc3c([nH]c4ccccc34)[C@@](C(=O)OC)(c3cc4c(cc3OC)N(C=O)[C@H]3[C@](O)(C(=O)OC)[C@H](OC(C)=O)[C@]5(CC)C=CCN6CC[C@]43[C@@H]65)C2)C1 (some centres not stated) | – | -24.4% (inactive)

experiment: Cell Proliferation Assay against the HBL1 Cell Line (AID 651646); settings: HBL1 DLBCL cells; at 46.1 µM (top of the series) unless noted;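 also: cells exposed to compound for 48 h before reading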
Procedure, shortened: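 500 log-phase HBL1 cells per well in phenol red-free RPMI with 5% FBS were treated with compounds for 48 h at 37 °C, 5% CO2. Viability was read by CellTiter-Glo luminescence, normalized to DMSO (100%) and 9.2 uM bortezomib final (0%).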

Row | Compound | viability, percent of control
13 | COC(=O)C1=C(C)NC(C)=C(C(=O)OCCCN2CCC(c3ccccc3)(c3ccccc3)CC2)[C@H]1c1cccc([N+](=O)[O-])c1 | 1.4%
14 | Cc1nnc(C(C)C)n1C1CC2CCC(C1)N2CC[C@H](NC(=O)C1CCC(F)(F)CC1)c1ccccc1 (some centres not stated) | 87.3%
15 | C[C@@H]1CCN(C(=O)CC#N)C[C@@H]1N(C)c1ncnc2[nH]ccc12 | 97.5%
16 | CN(NC(=O)CC(=O)NN(C)C(=S)c1ccccc1)C(=S)c1ccccc1 | 60.8%
17 | CCOc1cc2ncc(C#N)c(Nc3ccc(OCc4ccccn4)c(Cl)c3)c2cc1NC(=O)/C=C/CN(C)C | 1.48%
18 | NC(=O)Nc1cc(-c2ccc(CN3CCOCC3)c(F)c2)sc1C(=O)N[C@H]1CCCNC1 | 10.1%
19 | CC(NC(=O)Cc1cc(F)cc(F)c1)C(=O)NC(C(=O)OC(C)(C)C)c1ccccc1 (configuration not stated) | 103%
20 | O=C(O)CC/C=C\CC[C@H]1[C@@H](N2CCCCC2)[C@@H](O)C[C@@H]1OCc1ccc(-c2ccccc2)cc1 | 105%
21 | CCCCCCCCCCCCCCCCCCOP(=O)([O-])OC1CC[N+](C)(C)CC1 | 93.3% [at 29.8 µM]
22 | O=c1cc(C2=CC=CC3Sc4ccccc4SC23)oc(N2CCOCC2)c1 (configuration not stated) | 31.5%
23 | Cc1c2oc3c(C)ccc(C(=O)N[C@@H]4C(=O)NC(C(C)C)C(=O)N5CCC[C@H]5C(=O)N(C)CC(=O)N(C)C(C(C)C)C(=O)O[C@@H]4C)c3nc-2c(C(=O)N[C@@H]2C(=O)NC(C(C)C)C(=O)N3CCC[C@H]3C(=O)N(C)CC(=O)N(C)C(C(C)C)C(=O)O[C@@H]2C)c(N)c1=O (some centres not stated) (I: T[ξV]P[Sar][ξNMeV] / II: T[ξV]P[Sar][ξNMeV]; ester I:1-I:C, II:1-II:C; linker I:N-II:N via Actinocin(9to1)) | 21.5%
24 | CC[C@@H](C(=O)O)C1CC[C@H](C)C([C@@H](C)[C@H](O)[C@H](C)C(=O)[C@H](CC)C2O[C@]3(C=C[C@@H](O)[C@]4(CC[C@@](C)(C5CC[C@](O)(CC)[C@H](C)O5)O4)O3)[C@H](C)C[C@@H]2C)O1 (some centres not stated) | 11.4%
25 | CCC1(Cc2ccc(N)cc2)CCC(=O)NC1=O (configuration not stated) | 97.3% [at 92.2 µM]
26 | CNC1CCN(C(Cc2cccc(-c3ccncc3)c2)C(=O)c2sc3c(F)ccc(F)c3c2Cl)CC1 (configuration not stated) | 0.927%
27 | CCC1(O)CC2CN(CCc3c([nH]c4ccccc34)[C@@](C(=O)OC)(c3cc4c(cc3OC)N(C=O)[C@H]3[C@](O)(C(=O)OC)[C@H](OC(C)=O)[C@]5(CC)C=CCN6CC[C@]43[C@@H]65)C2)C1 (some centres not stated) | 22.9%
